Here are results for eleven molecules from PubChem BioAssay (NCI).

The assay relates to MDA-MB-468 breast. Kind of assay: NCI-60 one-dose screen, 48 h (100 = growth as untreated, 0 = no growth, -100 = all killed). The settings on record: 10 µM unless noted.

The structures appear in SMILES notation. About 83,000 compounds went through this panel and 20% of them were active in at least one assay; those are over-represented in the sample as a whole.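 Testing used 96-well plates and a 48-hour single-concentration exposure. Example: -40 means 40% of the starting cells died.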 Unmarked numbers belong to inactive results. Activity calls are given as the source filed them. How the source made its calls: active means growth percent below 10; inactive means the rest.

As to `C[N+](C)=c1ccc2nc3c(cc(Nc4ccccc4)c4ccccc43)oc-2c1`, the growth is -14.8% (active).

As to `O=C(CSc1ncc(-c2ccccc2)n1-c1ccccc1)Nc1ccc(-c2nc3ccccc3s2)cc1`, the growth was 15.4%. Take `O=C(O)CSCC(=O)Nc1cc(C(F)(F)F)ccc1Cl`: the growth is 105%.

Consider `COc1cc(OC)cc(-c2ccc(-c3ccc(C(=N)N)cc3)s2)c1`, for which the growth is -81.3% (active). Take `CC1COc2c(N3CCN(C)CC3)c(F)cc3c(=O)c(C(=O)N/N=C/c4cc[nH]c4)cn1c23` (stereo unspecified): the growth was -9.35% (active).

Take `CC[C@]12C=CCN3CC[C@@]4(c5cc(NC(=O)CCC(=O)O[C@H]6CC[C@H]7[C@@H]8CCC9=CC(=O)CC[C@@H]9[C@H]8CC[C@]67C)c(OC)cc5N(C)[C@H]4[C@@](O)(C(=O)OC)[C@@H]1OC(C)=O)[C@@H]32`: the growth was 51.9%.

`C#CC#CC#CC#CC#CC#CC#CC#CCC1OCC(COC(=O)O[C@@H](C(=O)O[C@H]2C[C@@]3(O)[C@@H](OC(=O)c4ccccc4)[C@@H]4[C@]5(OC(C)=O)CO[C@@H]5C[C@H](O)[C@@]4(C)C(=O)[C@H](OC(C)=O)C(=C2C)C3(C)C)[C@@H](NC(=O)c2ccccc2)c2ccccc2)O1` (stereo partly specified): the growth was -22.4% (active). In the case of `CSc1nc2c(c(=O)[nH]1)N=C1c3ccccc3C(=O)C1C(c1ccccc1)N2` (stereo unspecified), the growth was 15.4%.

Turning to `Cc1ccc(O)c(C(=O)c2ccccc2Cl)c1`, the growth is 106%. Then `C[C@@H]1N=C(c2ccc(Br)cc2)Nc2nc3ccccn3c2C1=O`, with -0.502% (active); and `COc1ccc(C(=O)N2NC(=O)/C(=C/c3ccc(Br)cc3)N=C2c2ccccc2)cc1`, with 91.8%.
